Laboratory results published in PubChem BioAssay (EPA / NIEHS).
Inconclusive results are not listed. Calls of active or inactive are those of the source. The calls were made as follows: active = hit-call score of the fitted dose curve at least 0.9, where 1 is the maximum; inconclusive = response in the unintended direction; inactive = score below 0.9.

Tests used:
[1] = target: Type-1 angiotensin II receptor (Homo sapiens) (UniProt P30556); experiment: NVS_GPCR_hAT1: NovaScreen (NVS) G Protein-Coupled Receptor Assay for human Angiotensin II receptor type 1 (AT1) (AID 2283263)
Summary of the method: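 Hits from a 25 uM duplicate screen (threshold e.g. 30% inhibition) were run in concentration-response with 50 uM top concentration. Displacement of specific radioligand from KAN-TS membrane preparations measured after 3 h by filter scintillation, DMSO as baseline.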

[2] = target: human Leukotriene B4 Receptor 1 (LTB4-BLT1), LTB4R (gene 1241) (UniProt Q15722); experiment: NVS_GPCR_hLTB4_BLT1: NovaScreen (NVS) G Protein-Coupled Receptor Assay for human Leukotriene B4 Receptor 1 (LTB4-BLT1) (AID 2283271)
Summary of the method: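 Cell-free human neutrophil receptor preparation, 1 h exposure, radioligand binding read by filter scintillation counting. Single 25 uM duplicate screen, then concentration series topping at 50 uM; binding loss scored against DMSO baseline.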

[3] = target: human Dopamine Receptor D4.4 (DRD4.4), DRD4 (gene 1815) (UniProt P21917); experiment: NVS_GPCR_hDRD4.4: NovaScreen (NVS) G Protein-Coupled Receptor Assay for human Dopamine Receptor D4.4 (DRD4.4) (AID 2283264)
Summary of the method: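 Filter-binding assay with a tritiated or iodinated ligand, cell-free receptor prepared from CHO, 1 hour. Loss of bound radioactivity versus DMSO; single 25 uM duplicate screen, then concentration-response for actives.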

[4] = target: human Dopamine Receptor D2 (DRD2), DRD2 (gene 1813) (UniProt P14416); experiment: NVS_GPCR_hDRD2s: NovaScreen (NVS) G Protein-Coupled Receptor Assay for human Dopamine Receptor D2 (DRD2) (AID 2283266)
Summary of the method: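 Test compound (25 uM, duplicate in the primary screen; concentration series at follow-up) competed with radioligand for human DRD2 in CHO-derived membrane protein. Filter-based scintillation counting was done 1.5 hours after dosing, with loss of signal analysed against DMSO.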

[5] = target: Muscarinic acetylcholine receptor M1 (Homo sapiens) (UniProt P11229); experiment: NVS_GPCR_hM1: NovaScreen (NVS) G Protein-Coupled Receptor Assay for human Muscarinic, M1 Receptor (AID 2283270)
Summary of the method: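 Actives from a duplicate 25 uM single-point screen were retested in concentration series. Binding measured as displacement of a radioligand from CHO-derived receptor preparation, 1 h incubation, filtration and scintillation counting, analysed as signal loss against DMSO.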

[6] = target: Muscarinic acetylcholine receptor M3 (Homo sapiens) (UniProt P20309); experiment: NVS_GPCR_hM3: NovaScreen (NVS) G Protein-Coupled Receptor Assay for human Muscarinic, M3 Receptor (AID 2283272)
Summary of the method: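 Radioligand displacement binding on human M3 receptor in CHO-derived membranes, 1 h incubation, filter-based scintillation counting. Primary screen in duplicate at 25 uM; actives followed up in concentration series; loss of signal versus DMSO.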

[7] = target: Beta-2 adrenergic receptor (Homo sapiens) (UniProt P07550); experiment: NVS_GPCR_hAdrb2: NovaScreen (NVS) G Protein-Coupled Receptor Assay for human Adrenergic, Beta 2 Receptor (Adrb2) (AID 2283261)
Summary of the method: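 Compounds screened in duplicate at 25 uM, then actives in concentration series. Human beta-2 receptor from CHO material, cell-free; radioligand displacement after 1 h measured by filtration and scintillation against DMSO baseline.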

[8] = target: human Histamine 1 Receptor (H1), HRH1 (gene 3269) (UniProt P35367); experiment: NVS_GPCR_hH1: NovaScreen (NVS) G Protein-Coupled Receptor Assay for human Histamine 1 Receptor (H1) (AID 2283268)
Summary of the method: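 Filter-based scintillation detection of radioligand binding to human H1, 1 h incubation; chemicals screened in duplicate at 25 uM, then concentration-response; signal loss relative to DMSO taken as activity.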

[9] = target: human Adrenergic, Beta 3 Receptor (Adrb3), ADRB3 (gene 155) (UniProt P13945); experiment: NVS_GPCR_hAdrb3: NovaScreen (NVS) G Protein-Coupled Receptor Assay for human Adrenergic, Beta 3 Receptor (Adrb3) (AID 2283262)
Experimental: NVS_GPCR_hAdrb3 is a biochemical, single-readout assay that uses extracted gene-proteins from SK-N-MC pretreated with isoproteronol and 8-bromo-cAMP in a cell-free assay. Measurements were taken 1 hour after chemical dosing in a 48-well plate.NVS_GPCR_hAdrb3 is one of one assay component(s) measured or calculated from the NVS_GPCR_hAdrb3 assay. It is designed to make measurements of radioligand binding, a form of binding reporter, as detected with scintillation counting signals by Filter-based radiodetection technology.Data from the assay component NVS_GPCR_hAdrb3 was analyzed into 1 assay endpoint. This assay endpoint, NVS_GPCR_hAdrb3, was analyzed in the positive analysis fitting direction relative to DMSO as the negative control and baseline of activity. Using a type of binding reporter, loss-of-signal activity can be used to understand changes in the binding as they relate to the gene ADRB3. Furthermore, this assay endpoint can be referred to as a primary readout, because the performed assay has only produced 1 assay endpoint. To generalize the intended target to other relatable targets, this assay endpoint is annotated to the gpcr intended target family, where the subfamily is rhodopsin-like receptor.
Binding assays used specific radioligands (tritiated, iodinated) with non-radioactive competitive displacement ligands in agonist or antagonist protocols (as indicated) and various reference compounds and inhibitors to titrate specific binding to receptors and transporters. Most enzyme assays (CYPs, kinases, phosphatases, proteases, HDACs) used recombinant protein and specific substrates (fluorescence mostly, some colorimetric and radioactive) and inhibitors, followed by a biochemical separation of substrate and product. All assays for the biochemical HTS were initially run in duplicate at a single concentration (10 uM for CYP450 assays and 25 uM for all others). […] Each assay was run with positive and negative controls, and concurrent controls on every plate. […]

[10] = target: D(1A) dopamine receptor (Homo sapiens) (UniProt P21728); experiment: NVS_GPCR_hDRD1: NovaScreen (NVS) G Protein-Coupled Receptor Assay for human Dopamine Receptor D1 (DRD1) (AID 2283269)
Summary of the method: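 Radioligand displacement binding on membranes/protein extracted from HEK293 expressing human D1, cell-free; read 1 h after dosing by filter-based scintillation counting. Primary screen in duplicate at 25 uM, actives followed up in concentration series; signal loss versus DMSO baseline.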

Sequence of human Dopamine Receptor D2 (DRD2), DRD2 (gene 1813) (P14416 whole entry, looked up): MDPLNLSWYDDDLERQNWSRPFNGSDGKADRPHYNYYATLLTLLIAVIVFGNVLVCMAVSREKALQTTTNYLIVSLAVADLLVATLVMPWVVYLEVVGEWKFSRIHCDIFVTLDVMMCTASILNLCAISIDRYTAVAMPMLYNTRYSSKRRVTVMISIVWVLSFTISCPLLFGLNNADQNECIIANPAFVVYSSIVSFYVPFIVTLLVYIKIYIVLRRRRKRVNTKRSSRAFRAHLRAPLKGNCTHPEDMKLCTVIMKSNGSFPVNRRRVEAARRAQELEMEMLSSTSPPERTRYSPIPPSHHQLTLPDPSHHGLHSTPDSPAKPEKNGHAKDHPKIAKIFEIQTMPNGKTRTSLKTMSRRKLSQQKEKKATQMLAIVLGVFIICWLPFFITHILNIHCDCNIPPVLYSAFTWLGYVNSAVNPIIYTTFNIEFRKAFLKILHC
Sequence of human Adrenergic, Beta 3 Receptor (Adrb3), ADRB3 (gene 155) (P13945 whole entry, looked up): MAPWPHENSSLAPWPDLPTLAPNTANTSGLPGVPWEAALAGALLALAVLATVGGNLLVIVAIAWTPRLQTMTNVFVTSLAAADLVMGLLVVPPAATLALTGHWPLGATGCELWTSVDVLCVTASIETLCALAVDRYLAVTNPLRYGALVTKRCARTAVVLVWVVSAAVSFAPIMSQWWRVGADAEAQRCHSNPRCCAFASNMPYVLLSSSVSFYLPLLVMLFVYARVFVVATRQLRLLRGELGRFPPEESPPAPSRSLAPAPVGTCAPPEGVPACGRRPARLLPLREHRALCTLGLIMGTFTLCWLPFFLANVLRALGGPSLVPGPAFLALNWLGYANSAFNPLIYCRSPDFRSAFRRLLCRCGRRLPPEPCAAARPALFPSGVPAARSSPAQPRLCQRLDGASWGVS
Sequence of Muscarinic acetylcholine receptor M1 (Homo sapiens) (P11229 whole entry, looked up): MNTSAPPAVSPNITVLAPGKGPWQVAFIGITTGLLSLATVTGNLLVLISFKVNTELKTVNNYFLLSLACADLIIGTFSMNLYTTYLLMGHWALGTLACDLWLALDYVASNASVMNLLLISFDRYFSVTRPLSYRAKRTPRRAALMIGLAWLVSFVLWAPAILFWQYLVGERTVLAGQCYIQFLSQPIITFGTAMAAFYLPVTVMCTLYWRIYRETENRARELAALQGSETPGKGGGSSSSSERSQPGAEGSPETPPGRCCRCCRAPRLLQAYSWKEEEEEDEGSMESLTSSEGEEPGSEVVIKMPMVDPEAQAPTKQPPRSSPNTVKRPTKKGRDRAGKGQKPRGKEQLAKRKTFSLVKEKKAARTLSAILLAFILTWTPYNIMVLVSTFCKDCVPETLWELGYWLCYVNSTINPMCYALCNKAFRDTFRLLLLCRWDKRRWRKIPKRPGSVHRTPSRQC
Sequence of human Leukotriene B4 Receptor 1 (LTB4-BLT1), LTB4R (gene 1241) (Q15722 whole entry, looked up): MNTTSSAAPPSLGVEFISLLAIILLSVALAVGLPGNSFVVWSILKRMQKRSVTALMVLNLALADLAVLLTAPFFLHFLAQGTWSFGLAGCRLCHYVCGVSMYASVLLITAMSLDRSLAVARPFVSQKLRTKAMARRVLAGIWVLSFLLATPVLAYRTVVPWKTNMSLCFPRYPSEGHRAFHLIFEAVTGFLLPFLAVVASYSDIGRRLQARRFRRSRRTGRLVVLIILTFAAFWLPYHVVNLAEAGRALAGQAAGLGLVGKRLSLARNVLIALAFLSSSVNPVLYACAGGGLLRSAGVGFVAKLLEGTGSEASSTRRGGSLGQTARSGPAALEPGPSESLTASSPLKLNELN
Sequence of Muscarinic acetylcholine receptor M3 (Homo sapiens) (P20309 whole entry, looked up): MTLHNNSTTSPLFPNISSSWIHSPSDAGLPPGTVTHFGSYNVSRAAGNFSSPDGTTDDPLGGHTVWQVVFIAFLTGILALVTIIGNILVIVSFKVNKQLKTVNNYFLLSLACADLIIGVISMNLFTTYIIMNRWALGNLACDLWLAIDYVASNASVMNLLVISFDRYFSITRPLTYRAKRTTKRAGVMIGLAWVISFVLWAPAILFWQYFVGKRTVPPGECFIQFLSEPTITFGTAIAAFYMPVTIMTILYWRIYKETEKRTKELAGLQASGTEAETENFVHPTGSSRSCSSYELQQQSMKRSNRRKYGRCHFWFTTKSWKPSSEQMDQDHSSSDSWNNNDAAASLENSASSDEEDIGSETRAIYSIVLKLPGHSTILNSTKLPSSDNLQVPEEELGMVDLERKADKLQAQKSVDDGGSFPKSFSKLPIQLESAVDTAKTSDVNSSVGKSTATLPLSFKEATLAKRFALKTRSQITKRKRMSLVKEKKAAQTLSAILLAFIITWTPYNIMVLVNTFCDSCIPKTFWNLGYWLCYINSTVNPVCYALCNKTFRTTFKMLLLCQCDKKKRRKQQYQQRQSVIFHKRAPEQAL
Sequence of Type-1 angiotensin II receptor (Homo sapiens) (P30556 whole entry, looked up): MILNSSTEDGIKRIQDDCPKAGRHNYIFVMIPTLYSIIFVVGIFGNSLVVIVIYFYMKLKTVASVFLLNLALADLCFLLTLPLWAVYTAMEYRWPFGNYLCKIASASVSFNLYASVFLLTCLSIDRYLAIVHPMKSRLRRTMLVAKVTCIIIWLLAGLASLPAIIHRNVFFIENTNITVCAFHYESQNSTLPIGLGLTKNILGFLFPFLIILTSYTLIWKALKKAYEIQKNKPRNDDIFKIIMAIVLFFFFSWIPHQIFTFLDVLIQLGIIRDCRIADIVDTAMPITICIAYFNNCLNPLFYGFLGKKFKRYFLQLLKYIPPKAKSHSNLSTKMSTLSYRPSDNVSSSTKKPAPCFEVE
Sequence of D(1A) dopamine receptor (Homo sapiens) (P21728 whole entry, looked up): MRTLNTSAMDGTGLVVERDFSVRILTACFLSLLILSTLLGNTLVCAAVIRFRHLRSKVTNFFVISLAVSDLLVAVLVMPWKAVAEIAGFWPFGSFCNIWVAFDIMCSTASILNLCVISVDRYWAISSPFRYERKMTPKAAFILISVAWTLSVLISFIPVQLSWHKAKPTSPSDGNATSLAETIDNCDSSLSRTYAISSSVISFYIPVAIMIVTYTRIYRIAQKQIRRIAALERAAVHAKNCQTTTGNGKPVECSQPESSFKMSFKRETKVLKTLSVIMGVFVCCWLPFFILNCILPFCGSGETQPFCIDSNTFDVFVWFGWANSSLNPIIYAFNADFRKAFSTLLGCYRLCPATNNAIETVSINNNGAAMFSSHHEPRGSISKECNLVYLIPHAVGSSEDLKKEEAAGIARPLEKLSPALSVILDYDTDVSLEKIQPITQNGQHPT
Sequence of human Histamine 1 Receptor (H1), HRH1 (gene 3269) (P35367 whole entry, looked up): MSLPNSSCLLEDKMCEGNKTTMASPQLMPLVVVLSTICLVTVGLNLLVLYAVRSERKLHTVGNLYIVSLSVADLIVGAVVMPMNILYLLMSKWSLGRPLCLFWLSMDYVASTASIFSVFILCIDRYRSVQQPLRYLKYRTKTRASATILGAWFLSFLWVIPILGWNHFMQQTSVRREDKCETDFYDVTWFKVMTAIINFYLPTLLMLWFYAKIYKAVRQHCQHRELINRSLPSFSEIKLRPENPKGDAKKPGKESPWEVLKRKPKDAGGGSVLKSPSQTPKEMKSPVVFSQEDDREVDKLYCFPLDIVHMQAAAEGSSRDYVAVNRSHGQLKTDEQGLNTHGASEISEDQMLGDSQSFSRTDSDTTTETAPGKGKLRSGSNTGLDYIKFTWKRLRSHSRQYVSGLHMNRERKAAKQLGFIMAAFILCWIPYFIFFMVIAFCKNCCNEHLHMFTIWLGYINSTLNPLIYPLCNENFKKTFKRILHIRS
Sequence of Beta-2 adrenergic receptor (Homo sapiens) (P07550 whole entry, looked up): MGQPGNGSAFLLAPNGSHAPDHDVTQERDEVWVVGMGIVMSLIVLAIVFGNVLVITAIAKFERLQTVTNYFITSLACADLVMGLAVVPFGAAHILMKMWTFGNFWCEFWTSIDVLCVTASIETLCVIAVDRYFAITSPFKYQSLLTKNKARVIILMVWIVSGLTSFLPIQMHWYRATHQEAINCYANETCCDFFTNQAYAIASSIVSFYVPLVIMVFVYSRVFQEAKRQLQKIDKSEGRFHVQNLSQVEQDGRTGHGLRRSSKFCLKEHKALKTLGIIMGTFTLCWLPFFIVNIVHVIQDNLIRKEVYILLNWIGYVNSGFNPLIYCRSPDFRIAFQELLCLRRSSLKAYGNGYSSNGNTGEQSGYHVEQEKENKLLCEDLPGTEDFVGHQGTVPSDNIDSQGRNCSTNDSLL
Sequence of human Dopamine Receptor D4.4 (DRD4.4), DRD4 (gene 1815) (P21917 whole entry, looked up): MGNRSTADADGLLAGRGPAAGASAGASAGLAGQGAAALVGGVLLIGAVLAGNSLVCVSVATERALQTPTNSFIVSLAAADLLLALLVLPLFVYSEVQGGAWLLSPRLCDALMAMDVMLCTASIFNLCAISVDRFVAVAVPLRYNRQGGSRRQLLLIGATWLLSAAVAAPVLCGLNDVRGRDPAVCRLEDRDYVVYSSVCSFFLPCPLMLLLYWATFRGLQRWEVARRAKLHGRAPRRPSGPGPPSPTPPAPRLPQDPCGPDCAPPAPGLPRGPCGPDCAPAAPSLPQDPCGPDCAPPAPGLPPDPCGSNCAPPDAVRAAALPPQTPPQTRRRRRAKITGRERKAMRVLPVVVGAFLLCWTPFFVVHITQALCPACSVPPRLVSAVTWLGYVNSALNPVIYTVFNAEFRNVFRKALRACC

`COC(=O)N(C(=O)N1CO[C@@]2(C(=O)OC)Cc3cc(Cl)ccc3C2=N1)c1ccc(OC(F)(F)F)cc1` was tested, and the outcome [1] was “inactive” and the outcome [2] was “inactive”.

In the case of `CCCN(CC)CC1COC2(CCC(C(C)(C)C)CC2)O1` (centres undefined), the AC50 [3] is reported as 7.95 µM (active), the outcome [4] is reported as “inactive” and the AC50 [5] is reported as 4.97 µM (active). For the same molecule, the AC50 [6] was 8.78 µM (active).

For `Cc1cc(C)nc(Nc2ccccc2)n1`, the AC50 [6] was 12.4 µM (active).

With `COP(=S)(OC)SCn1nnc2ccccc2c1=O` the outcome [7] was “inactive” and the outcome [8] was “inactive”.

With `CN/C(=N\[N+](=O)[O-])NCc1cnc(Cl)s1` the outcome [9] was “inactive”.

For `CCCCC(C#N)(Cn1cncn1)c1ccc(Cl)cc1` (centres undefined), the AC50 [5] was 5.56 µM (active) and the AC50 [6] was 8.08 µM (active).

In the case of `CCCCC(O)(Cn1cncn1)c1ccc(Cl)cc1Cl` (centres undefined), the outcome [2] is reported as “inactive”.

`CCC(C)n1c(=O)[nH]c(C)c(Br)c1=O` (centres undefined) was tested, and the outcome [8] was “inactive” and the outcome [6] was “inactive”.

In the case of `Cn1c(-c2ccccc2)cc(-c2ccccc2)[n+]1C`, the AC50 [5] is reported as 2.84 µM (active) and the AC50 [6] is reported as 9.02 µM (active).

With `O=c1n(Cl)c(=O)n(Cl)c(=O)n1Cl` the outcome [5] was “inactive”.

With `OC(c1ccc(Cl)cc1)(c1ccc(Cl)cc1)C(Cl)(Cl)Cl` the outcome [4] was “inactive”.

In the case of `Clc1nc(Cl)nc(Nc2ccccc2Cl)n1`, the outcome [8] is reported as “inactive”.

For `CC1(C)C(C=C(Cl)Cl)C1C(=O)OC(C#N)c1cccc(Oc2ccccc2)c1` (centres undefined), the outcome [1] was “inactive”.

With `O=C1C2CC=CCC2C(=O)N1SC(Cl)(Cl)Cl` (centres undefined) the AC50 [1] was 13.4 µM (active), the AC50 [4] was 25 µM (active) and the AC50 [10] was 9.65 µM (active).

`CCOP(=O)(OCC)Oc1nc(Cl)c(Cl)cc1Cl` was tested, and the outcome [8] was “inactive” and the outcome [10] was “inactive”.

With `COC(=O)NS(=O)(=O)c1ccc(N)cc1` the outcome [7] was “inactive” and the outcome [5] was “inactive”.

`CC(C)=CC1C(C(=O)OCc2coc(Cc3ccccc3)c2)C1(C)C` (centres undefined) was tested, and the AC50 [10] was 11.5 µM (active).

`CCSC(=O)N1CCCCCC1` was tested, and the AC50 [6] was 8.57 µM (active).

In the case of `CC(C)(C)C(=O)C(Oc1ccc(Cl)cc1)n1cncn1` (centres undefined), the AC50 [2] is reported as 11.8 µM (active) and the outcome [6] is reported as “inactive”.

In the case of `Nc1c(Cl)c(Cl)nc(C(=O)O)c1Cl`, the outcome [7] is reported as “inactive”.

With `CCCCOCN(C(=O)CCl)c1c(CC)cccc1CC` the outcome [2] was “inactive”.

`COCC(C)N(C(=O)CCl)c1c(C)csc1C` (centres undefined) was tested, and the outcome [2] was “inactive”.

In the case of `COc1cc(OC)nc(NC(=O)NS(=O)(=O)c2ncccc2OCC(F)(F)F)n1`, the outcome [2] is reported as “inactive”.

For `N#Cc1c[nH]cc1-c1cccc2c1OC(F)(F)O2`, the outcome [7] was “inactive”, the outcome [3] was “inactive” and the outcome [5] was “inactive”.

For `CC(C)Oc1cccc(NC(=O)c2ccccc2C(F)(F)F)c1`, the outcome [9] was “inactive”.

For `O=C(O)c1c(Cl)ccc2cc(Cl)cnc12`, the outcome [9] was “inactive”.

With `CN=C=S` the outcome [7] was “inactive”.

For `CCOc1cc(C(C)(C)C)ccc1C1COC(c2c(F)cccc2F)=N1` (centres undefined), the outcome [10] was “inactive”.

In the case of `Cc1ccc(N=CN(C)C=Nc2ccc(C)cc2C)c(C)c1`, the outcome [10] is reported as “inactive”.
